EP2 antag: human EP2 receptor antagonists, primary screen, TR-FRET cAMP, C6 glioma cells. C6 glioma cells expressing human EP2; cells stimulated with saturating PGE2. AID 1422, 2008. 260,000 compounds, 0.52% hits. Prostaglandin E2 receptor EP2 subtype (Homo sapiens), P43116. inhibition, % at 25 µM;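 active = percent inhibition above 40 after rounding to a whole number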;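 also: rat C6 glioma host cells with rolipram phosphodiesterase inhibitor present; the protocol text gives 20 µM as final concentration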
EP2 mod: EP2 receptor modulators, cAMP readout, primary screen, cell-based, HTRF cAMP, PGE2 stimulation; Prostaglandin E2 receptor EP2 subtype (Homo sapiens), P43116; EP2-expressing cells, cAMP HTRF FRET, PGE2 co-stimulation; induction, % at 25 µM; 260,000 compounds, 0.83% hits; AID 940, 2007;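 active = compounds whose cAMP rise, as percent of the full-agonist control response, exceeds 60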;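 also: rat C6 glioma line stably carrying human EP2 under a CMV promoter; the protocol text gives 20 µM as final concentration; 100% = response of wells given 1 µM PGE2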
S1P3 antagonist: S1P3 receptor antagonists, primary screen, cell-based. 170,000 compounds, 0.27% hits. inhibition, % at 4.98 µM. AID 485, 2006. CHO S1P3 NFAT-BLA reporter, FRET fluorescence, antagonist mode. Sphingosine 1-phosphate receptor 3 (Homo sapiens), Q99500;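 active = inhibition above the plate cutoff, the mean inhibition of test wells on that plate plus 3 SD, cut at about 28% in these data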;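 also: cells challenged with S1P at its EC80 of 0.8 µM; blue over green emission ratio from cleaved BLA substrate after 4 h stimulation; 0% = S1P-stimulated wells and 100% = unstimulated DMSO-only wells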
S1P4 agonist: S1P4 receptor agonists, primary screen, cell-based; S1P4-expressing cell line, agonist reporter assay; AID 1509, 2009; 220,000 compounds, 0.35% hits; activation, % at 4.98 µM; Sphingosine 1-phosphate receptor 4 (Homo sapiens), O95977; in the data active = activation above about 11%;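 also: 0% = DMSO vehicle and 100% = reference agonist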
Target sequence (O95977 whole entry, looked up): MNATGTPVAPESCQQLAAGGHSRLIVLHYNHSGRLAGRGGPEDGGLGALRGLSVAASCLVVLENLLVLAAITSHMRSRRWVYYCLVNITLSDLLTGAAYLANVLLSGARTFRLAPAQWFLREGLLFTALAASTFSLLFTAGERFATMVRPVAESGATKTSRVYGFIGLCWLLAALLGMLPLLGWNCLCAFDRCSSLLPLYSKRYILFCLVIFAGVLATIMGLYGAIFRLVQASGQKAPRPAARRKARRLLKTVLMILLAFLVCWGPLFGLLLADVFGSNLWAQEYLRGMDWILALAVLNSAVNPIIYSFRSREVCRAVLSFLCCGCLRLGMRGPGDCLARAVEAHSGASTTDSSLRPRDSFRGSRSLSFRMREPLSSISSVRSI
S1P4 antagonist: S1P4 receptor antagonists, primary screen, cell-based; Sphingosine 1-phosphate receptor 4 (Homo sapiens), O95977; S1P4-expressing cells, antagonist mode, reporter read-out; inhibition, % at 4.98 µM; 220,000 compounds, 0.26% hits; in the data active = inhibition above about 29%;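 also: 0% = wells stimulated with agonist and 100% = vehicle wells without agonist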
EP2 cAMP induct: cAMP induction in EP2, EP4, beta2-AR and parental cells, confirmation, counter-screen for EP2 modulator project, cell-based, five parallel assays, C6 glioma, HEK293. shares compounds with EP2 mod. cAMP HTRF induction; plus low (about EC15) PGE2 agonist. AID 1080, 2008. calls only at 20 µM (by protocol). 1,300 compounds, 47% hits;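 active = cAMP induction above 50% in the main assay while under 30% in all four parallel counter assays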;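 also: rat C6 glioma cells stably expressing human EP2 receptor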
Active calls of the source: *; i = inactive; / = no result shown; + = active, no number. A selection: hits, their analogues and other compounds. The true share with any hit is near 2%.

SMILES	EP2 antag	EP2 mod	S1P3 antagonist	S1P4 agonist	S1P4 antagonist	EP2 cAMP induct
O=C(NCc1cccnc1)c1ccc(-c2ccc(Cl)cc2)o1	13.1	-41.6	-12.6	-0.5	-10.5	/
CCn1c2cc(C)sc2c2cnn(CC(=O)OC)c(=O)c21	/	-9.7	/	/	/	/
Cc1ccc(-c2cc(C(F)(F)F)nn2-c2ccc(S(N)(=O)=O)cc2)cc1	11.3	65.7*	/	/	/	+
Fc1ccc(Oc2nc(-c3ccccc3)nnc2C(F)(F)F)cc1	11.4	68.7*	/	0.7	-24.0	+
O=C(O)C1CCCN(C(=O)NCc2ccccc2)C1 (centres undefined)	12.2	-1.2	-9.4	-1.1	-1.1	/
Cc1ccccc1Cn1c(-c2cncs2)nc2ccccc21	16.0	67.6*	18.0	1.2	-6.7	i
COc1ccc(-n2c(SCc3ccc(C)cc3)nnc2-c2ccncc2)cc1	7.0	2.5	/	/	/	/
CCOC(=O)c1ccccc1NC(=O)C1COc2ccccc2O1 (centres undefined)	11.2	71.7*	14.6	-0.4	10.5	+
NC(N)=NC(N)=Nc1cccc2ccccc12	7.5	-31.4	-20.7	1.0	16.0	/
C=CCSc1nc2ccsc2c(=O)n1-c1ccccc1	5.4	68.2*	-0.4	-0.2	-6.4	i
O=C1COc2nc3ccccc3cc2CN1CC1CC1	6.9	-12.5	/	/	/	/
COCCn1c(-c2ccc(OC)cc2)nc2ccccc21	8.8	7.6	/	1.2	1.2	/
Cc1cc(C)c(S(=O)(=O)c2ccccc2)c(OC(=O)c2c(Cl)cc(Cl)cc2Cl)n1	16.0	75.7*	/	2.0	-8.2	+
C[C@H](C(=O)c1ccccc1)[C@@H](c1ccccc1)N1CCOCC1	12.2	55.6	/	/	/	+
CCCn1c(-c2ccc(F)cc2)cnc1SCC(=O)Nc1ccc(OC)cc1OC	12.6	-11.9	/	/	/	/
CN(C)c1nc(N2CCOCC2)nc(N(c2ccccc2)c2ccccc2)n1	9.1	65.9*	8.3	2.3	-6.3	i
CCOc1cc(C2C(C#N)=C(N)Oc3n[nH]c(C)c32)ccc1OCc1ccccc1C#N (centres undefined)	11.5	4.8	/	/	/	/
O=C1CC(O)(c2ccccc2)C(c2ccccc2)=C1c1ccccc1 (centres undefined)	10.4	76.1*	/	1.2	-7.5	+
CCCNC(=O)[C@H]1C[C@@H](c2ccc(F)cc2)NS(=O)(=O)N1C	/	-3.7	/	/	/	/
COc1ccc2cc(C#N)c(SCC(=O)Nc3ccccc3N3CCCC3)nc2c1	12.4	-13.1	/	/	/	/
C=CCn1c(SCc2c(C)noc2C)nc2sc(C)c(C)c2c1=O	8.2	61.9*	/	-2.2	11.6	+
C=CCNC(=O)c1ccc(N(C)S(=O)(=O)c2ccc(OC)cc2)cc1	8.3	-53.6	/	-3.0	-29.4	/
Cn1ccnc1CN(CCNC(=O)c1cccs1)Cc1ccccn1	10.2	21.5	/	/	/	/
CC1CCN(c2nc(-c3ccncc3)nc3ccccc23)CC1	12.3	79.1*	23.0	-1.1	4.3	i
COc1ccccc1NC(=O)c1c(C)oc2c1CCCC2	19.7	78.7*	/	-3.8	-17.5	i
SMILES	EP2 antag	EP2 mod	S1P3 antagonist	S1P4 agonist	S1P4 antagonist	EP2 cAMP induct
CC(C)c1nnc(SCC(=O)Nc2cccc3ccccc23)n1C	4.6	-33.2	/	/	/	/
Cc1cccc(Cn2c(Cc3ccccc3)nc3ccccc32)c1	9.5	93.0*	-7.7	0.6	-9.3	+
O=C(COc1ccccc1)Nc1ccccc1N1CCN(c2ccccc2)CC1	8.3	72.9*	23.6	1.0	-23.0	+
CCOc1ccc(-c2nnn(CC(N)=O)n2)cc1OCC	2.7	-13.3	/	/	/	/
O=C(COc1ccccc1)Nc1cc(C(F)(F)F)ccc1N1CCCC1	18.9	78.8*	/	-1.8	-20.3	i
NS(=O)(=O)c1ccc(-n2nc(C(=O)O)cc2-c2ccc(Cl)cc2)cc1	3.2	5.1	-3.5	4.0	-20.4	/
CCSc1nnc(-c2ccc(Cl)cc2)c2ccccc12	3.2	65.5*	/	1.2	-6.3	i
CCCCc1ccc(-n2c(Cc3cccs3)n[nH]c2=S)cc1	9.3	70.6*	-4.0	0.4	-6.8	+
N#Cc1cc2c(=O)n3ccccc3nc2n(-c2ccc(Cl)cc2)c1=O	6.2	23.9	-7.9	8.6	-14.6	/
CCOC1(OCC)C(c2ccc(N)cc2)C(C#N)(C#N)C1(OCC)OCC (centres undefined)	6.5	76.2*	/	0.8	-5.8	+
O=C(c1ccc2c(c1)OCO2)N1CCC(Nc2nc3c(c(=O)[nH]2)CCCC3)CC1	7.4	-3.7	/	/	/	/
S=c1[nH]cc(-c2ccccc2)n1-c1ccccc1	11.3	74.9*	/	-0.4	-14.3	i
COc1cccc2[nH]c3c(N4CCCC(C)C4)ncnc3c12 (centres undefined)	6.1	93.8*	30.9	1.7	-2.1	+
O=[N+]([O-])c1cccc(-c2csc(Nc3ccccc3)n2)c1	7.5	28.0	21.2	2.4	0.5	/
COc1ccc2c(c1)C(=O)/C(=C/C=C/c1ccccc1)CC2	11.5	18.8	/	3.3	0.8	/
O=C(NCc1ccc2c(c1)OCO2)C1CCN(S(=O)(=O)c2ccc(Cl)cc2)CC1	17.1	-31.7	/	/	/	/
CCCCc1n[nH]c(=S)n1Cc1ccc(Cl)cc1	5.7	51.9	-10.4	0.8	-18.0	i
CC1CN(C)CCC1CCc1ccc(NC(=O)c2cnn3cccnc23)cc1 (centres undefined)	/	-11.4	/	/	/	/
COc1cc(NC(=S)NC(=O)c2cc(C)cc(C)c2)ccc1NC(=O)c1cccs1	13.1	67.6*	/	3.9	-19.8	i
c1ccn(-c2ncnc3sc4c(c23)CCCC4)c1	10.0	64.5*	-42.7	0.6	0.1	+
CCCCOC(=O)CSc1nc(N)c(C#N)c(-c2ccc(OCC)cc2)c1C#N	16.7	73.6*	4.4	1.3	-20.0	i
O=S(=O)(Nc1nccs1)c1ccc(Br)cc1	4.2	14.3	-8.0	0.1	-1.5	/
COc1ccc(S(=O)(=O)N(CC(=O)N2CCN(C)CC2)c2ccc(C)cc2)cc1	4.2	-44.4	/	/	/	/
CCOc1ccc(N(Cc2ccc(OC)cc2)C(=O)c2ccco2)cc1	7.4	65.2*	-5.5	1.6	-4.1	i

From PubChem
